Records with an inconclusive call do not appear. Activity calls are given as the source filed them. Calls follow the shape of the dose curve; as a rule, active = well fitted curve in the direction sought with a large enough effect; inconclusive = small, poorly fitted or top-dose-only effect, or another doubt; inactive = no such curve, though single readings can be large or run the other way.
molecular target: Isocitrate dehydrogenase [NADP] cytoplasmic (Homo sapiens) (UniProt O75874); test: qHTS for Inhibitors of mutant isocitrate dehydrogenase 1 (IDH1): WT assay for probe SAR; conditions: WT IDH1 enzyme, NADPH diaphorase/resazurin fluorescence; series mostly up to 100 µM
Description: Malignant glioblastomas (WHO grade IV), including primary and secondary glioblastomas, are among the most lethal with a median survival of one year, and unfortunately they are also the most prevalent type of brain tumors. By and large the standard of care of gliomas remains the use of the oral alkylating agent temozolomide and radiotherapy following surgical tumor resection. There is an urgent unmet medical need for novel therapeutics for gliomas. IDH mutations occur in up to 70% of grade II-IV secondary glioblastomas, and IDH1 R132H is the most prevalent mutation. […] Wild-type (WT) IDH1 catalyzes the conversion of isocitrate to -ketoglutarate with the concomitant reduction of NADP+ to NADPH. In contrast, IDH1 R132H catalyzes the conversion of -ketoglutarate to 2-hydroxyglutarate (2-HG) with the concomitant oxidation of NADPH to NADP+ [5]. Recently, a second significant advancement for the field was the finding that IDH is an oncogene, and that its metabolic product 2-HG may contribute to the pathogenesis of IDH-mutated cancers. […] Although this link to cancer is tantalizing, the direct evidence of how 2-HG drives pathogenesis of gliomas and AML remains a subject of further research. The goal of this selectivity assay is to identify small-molecule inhibitors of WT IDH1 using a biochemical assay that measures product NADPH production through the use of a diaphorase/resazurin-coupled system. Inhibition of the WT IDH1 enzymatic reaction leads to a decrease in the amount of NADPH relative to a DMSO control and a concomitant decrease in the fluorescence of the diaphorase/resazurin enzyme product resorufin at 590 nm. Compounds were screened as concentration-titration series that ranged from 100 microM to 5 nM. NIH Molecular Libraries Probe Production Network [MLPCN] NIH Chemical Genomics Center [NCGC] MLSCN Grant: R03 DA032129 PI Name: Dr. Lenny Dang
Compounds or DMSO were dispensed into black, solid 96-well plates at 1 microL/well. Then, 40 microL/well enzyme buffer was dispensed in 20 mM Tris buffer, pH 7.5, containing final concentrations of 10 mM MgCl2, 20 mM NaCl, 0.05% BSA, 2 mM beta-ME and […] WT IDH1. These were incubated at RT for 60 minutes. The substrate and detection buffer (10 microL; 20 mM Tris buffer, pH 7.5, containing final concentrations of 10 mM MgCl2, 20 mM NaCl, 0.05% BSA, 0.05 mM NADP+, 0.00053 mM diaphorase, 0.04 mM resazurin and 0.07 mM isocitrate) was added to start the enzymatic reaction. The reaction progressed for 30 minutes at RT and which point 25 microL/well of 2% SDS was added as a stop solution. Following 1 minute of shaking on an oribital shaker, the fluorescence intensity was monitored on a Spectramax M5 plate reader (Ex 544, Em 590, bodipy filter). The %Activity was determined from the corrected fluorescence values. As no specific WT IDH1 inhibitors have been identified in the literature, 1x (0.65 nM) and 0x WT IDH1 enzyme controls (untreated) were included to normalize %Activity of identified inhibitors; 0x enzyme values corresponded to 100%Activity (full inhibition), while 1x WT IDH1 enzyme values were used to normalize 0%Activity (no inhibition ). Concentration-response curves were fitted to the signals arising from the resulting fluorescence. The concentration-response curves were then classified based on curve quality (r2), response magnitude and degree of measured activity, and compounds were subsequently categorized based on their curve class. […] Keywords: Isocitrate dehydrogenase, IDH1, IDH1 R132H, 2-HG, 2-hydroxyglutarate, AML, glioma, MLSMR, MLPCN, NIH Roadmap, qHTS, NCGC

Isocitrate dehydrogenase [NADP] cytoplasmic (Homo sapiens), sequence (O75874 whole entry, looked up): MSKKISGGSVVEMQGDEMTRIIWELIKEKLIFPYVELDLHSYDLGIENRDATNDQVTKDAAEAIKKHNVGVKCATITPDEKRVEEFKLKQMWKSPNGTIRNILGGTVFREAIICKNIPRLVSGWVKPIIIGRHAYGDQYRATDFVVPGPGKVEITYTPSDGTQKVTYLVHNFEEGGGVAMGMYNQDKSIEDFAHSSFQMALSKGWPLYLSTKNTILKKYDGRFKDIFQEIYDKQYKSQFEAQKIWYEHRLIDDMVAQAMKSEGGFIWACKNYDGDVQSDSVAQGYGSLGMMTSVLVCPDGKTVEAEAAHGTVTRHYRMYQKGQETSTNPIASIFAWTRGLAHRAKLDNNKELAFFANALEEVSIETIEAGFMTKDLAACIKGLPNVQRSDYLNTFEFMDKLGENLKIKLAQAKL

outcome, inactive:
Cc1nc(C)c(C(=O)N(c2cccc(F)c2)C(C(=O)NC2CCCCC2)c2ccccc2)s1 (configuration not stated)
COc1ccc(N(C(=O)Cc2cccs2)C(C(=O)NC2CCCC2)c2ccccc2C)cc1OC (configuration not stated)
Cc1ccccc1C(C(=O)NCc1ccccc1)N(C(=O)Cc1cccs1)c1cccc(F)c1 (configuration not stated)
Cc1ccccc1C(C(=O)N(C)C1CCCCC1)N(C(=O)Cc1cccs1)c1cccc(F)c1 (configuration not stated)
Cc1ccccc1C(C(=O)NC1CCCCC1)N(C(=O)c1ccccn1)c1cccc(F)c1 (configuration not stated)
O=C(NC1CCCC1)C(c1cccs1)N(C(=O)Cc1cccs1)c1cccc(F)c1 (configuration not stated)
Cc1ccccc1C(C(=O)NC1CCCC1)N(C(=O)Cc1cccs1)c1ccccc1F (configuration not stated)
COc1ccc(N(C(=O)Cn2cnc3ccccc32)C(C(=O)NC2CCCCC2)c2ccccc2)cc1 (configuration not stated)
COc1ccccc1CN(C(=O)Cc1cccs1)C(C(=O)NC1CCCCC1)c1ccccc1F (configuration not stated)
O=C(NC1CCCC1)C(c1ccccc1)N(C(=O)Cc1cccs1)c1cccc(F)c1 (configuration not stated)
Cc1ccccc1C(C(=O)NC1CCCCC1)N(C(=O)Cc1cccs1)C(C)C (configuration not stated)
O=C(NC1CCCCC1)C(c1ccncc1)N(C(=O)Cc1cccs1)c1cccc(F)c1 (configuration not stated)
COc1cccc(N(C(=O)Cc2cccs2)C(C(=O)NC2CCCC2)c2ccccc2)c1 (configuration not stated)
COc1cccc(C(C(=O)NC2CCCCC2)N(C(=O)c2cccs2)c2ccc3c(c2)OCO3)c1 (configuration not stated)
Cc1ccccc1C(C(=O)NC(C)(C)C)N(C(=O)Cc1cccs1)c1cccc(F)c1 (configuration not stated)
COc1ccc(N(C(=O)C2COc3ccccc3O2)C(C(=O)NC2CCCCC2)c2ccccc2)cc1OC (configuration not stated)
COc1cc(OC)cc(N(C(=O)Cc2cccs2)C(C(=O)NC2CCCC2)c2ccccc2C)c1 (configuration not stated)
COc1ccc(C(C(=O)NC2CCCC2)N(C(=O)Cc2cccs2)c2cccc(F)c2)cc1OC (configuration not stated)
Cc1ccc(C(C(=O)NC2CCCC2)N(C(=O)Cc2cccs2)c2cccc(F)c2)o1 (configuration not stated)
Cc1ccccc1C(C(=O)NC1CCCCC1)N(C(=O)CNS(=O)(=O)c1ccccc1)c1cccc(F)c1 (configuration not stated)
Cc1ccccc1C(C(=O)NC1CCCC1)N(C(=O)Cc1cccs1)c1ccccc1 (configuration not stated)
O=C(NC1CCCCC1)C(C1CCCC1)N(C(=O)Cc1cccs1)c1cccc(F)c1 (configuration not stated)
